Our source for the Potency and outcome values is PubChem BioAssay (Tox21).

Records with an inconclusive call do not appear. Active and inactive are the calls of the source. Unless noted, calls follow the shape of the full dose curve.

A short description of assay [1]: Nuclear factor erythroid 2-related factor 2/antioxidant responsive element (Nrf2/ARE) small molecule agonists: qHTS cell viability counter screen in human keratinocytes (AID 1919968; active = well fitted curve in the direction sought with a large enough effect in the repeat runs; an effect the other way counts as inactive or inconclusive; also: nearly all actives have a fitted effect of over 55% in size). The essentials: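 Cytotoxicity was multiplexed with the Nrf2/ARE luciferase assay in the same wells. Stably transfected HaCaT keratinocytes were treated with test compounds for 23 h at 37 C. Cell viability was then measured by CellTiter-Fluor fluorescence.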
In general terms: qHTS replaces the single test concentration by a dilution series.

Assay [2] can be described thus: Nuclear factor erythroid 2-related factor 2/antioxidant responsive element (Nrf2/ARE) small molecule agonists: luciferase reporter gene qHTS assay in human keratinocytes (AID 1919969). Also: nearly all actives have a fitted effect of over 35% in size. Also: potency is read from the fitted curve at half-maximal effect. Background: Reporter assays use an easily measured gene product as a stand-in for the process of interest.
Assay [3] deals with Gonadotropin-releasing hormone receptor (Homo sapiens) (UniProt P30968). The assay can be described thus: Human gonadotropin-releasing hormone receptor (GnRHR) small molecule agonists, calcium flux assay in GnRHR-HEK293 cells (AID 1920063). Also: nearly all actives have a fitted effect of over 35% in size. Summed up:
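Agonist activity was measured as intracellular calcium flux in HEK293 cells engineered to stably express human GnRHR. After dye loading for 1 hour at 37 C, compounds in DMSO were added and fluorescence was followed for 3 minutes.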

The target in assay [4] is KiSS-1 receptor (Homo sapiens) (UniProt Q969F8). Put plainly: Human kisspeptin (KISS1R) small molecule agonists, calcium flux assay in KISS1R-HEK293 cells (AID 1920064; active = well fitted curve in the direction sought with a large enough effect in the repeat runs; an effect the other way counts as inactive or inconclusive). The essentials:
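Agonist activity is monitored as intracellular calcium rise in engineered HEK293 cells carrying human KISS1R. Cells are dye-loaded for 1 h at 37 C before compound addition, and fluorescence is recorded for 3 min.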
For orientation: Calcium assays in cells follow changes in intracellular calcium, usually with a dye or a luminescent sensor.

Assay [5] is described as follows: G protein-coupled receptor (GPCR) small molecule agonists, calcium flux assay: HEK293 wild type cell line counter screen (AID 1920065). Summed up:
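Seed cells, incubate 18 h (37 C, 5% CO2); add calcium dye, 1 h at 37 C; pin-transfer compounds, ATP control or DMSO; read fluorescence 480/540 nm each second for 3 min.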

The nature of assay [6]: p53 small molecule agonists, cell-based qHTS assay with human liver microsomes (AID 1963577). The essentials:
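Cells carrying a p53-responsive bla reporter were rested 5 h (37 C, 5% CO2) before compound transfer. Human liver microsomes plus NADPH, 0.5 mg/mL final apiece, supplied metabolism during the 16 h 37 C exposure.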

The nature of assay [7]: p53 small molecule agonists, cell-based qHTS assay with rat liver microsomes (AID 1963578). The essentials: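 Fluorescence from a beta-lactamase reporter under a p53 response element was measured after cells had been incubated 16 h at 37 C with test compound and rat liver microsomes plus NADPH (0.5 mg/mL final each).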
Assay [8] in a line: p53 small molecule agonists, cell-based qHTS assay with human liver microsomes: qHTS cell viability counter screen (AID 1963579). Also: nearly all actives have a fitted effect of over 45% in size. The essentials:
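Seed p53RE-bla cells at 4,000 per well; incubate 5 h at 37 C; add compound, human liver microsomes and NADPH; incubate 16 h at 37 C; add CellTiter-Glo; after 30 min at room temperature, read luminescence.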

The nature of assay [9]: p53 small molecule agonists, cell-based qHTS assay with rat liver microsomes: qHTS cell viability counter screen (AID 1963580). Also: nearly all actives have a fitted effect of over 45% in size. Summed up: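 Luminescent ATP readout (CellTiter-Glo, 30 min at room temperature) reports viability of p53RE-bla HCT-116 cells after 16 h at 37 C with test compounds under metabolic activation by rat liver microsomes and NADPH at 0.5 mg/mL final each.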

Assay [10] in a line: p53 small molecule agonists, cell-based qHTS assay: qHTS cell viability counter screen (AID 1963581). Also: nearly all actives have a fitted effect of over 45% in size. The essentials:
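Viability was counter-screened in parallel with the p53 agonist reporter by measuring intracellular ATP luminescence in the same HCT-116 p53RE-bla wells after 16 h compound treatment at 37 C.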

Assay [11] can be described thus: p53 small molecule agonists, cell-based qHTS assay (AID 1963582; active = well fitted activation curve with a large enough effect in the signal ratio in the repeat runs, not every such curve was filed as active; the % refers to the signal ratio). The essentials:
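Cells carrying a p53-responsive bla reporter are treated with test compounds for 16 h at 37 C; beta-lactamase activity is then detected with LiveBLAzer B/G FRET substrate after 2 h at room temperature.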

In assay [12] the target is 5-hydroxytryptamine receptor 2A (Homo sapiens) (UniProt P28223). Put plainly: 5-hydroxytryptamine receptor 2A (HTR2A) small molecule agonists, cell-based qHTS assay (AID 1963587). Also: nearly all actives have a fitted effect of over 30% in size. Summed up:
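HTR2A-CHO cells, plated 18 h at 37 C/5% CO2, dye-loaded 1 h at 37 C; compounds in DMSO added by pin tool (agonist mode). Intracellular calcium flux read as kinetic fluorescence on FDSS over 2 min at 1 s intervals.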

Assay [13] addresses Muscarinic acetylcholine receptor M1 (Homo sapiens) (UniProt P11229). Put plainly: Cholinergic receptor muscarinic 1 (CHRM1) small molecule antagonists, cell-based qHTS assay (AID 1963588). Also: nearly all actives have a fitted effect of over 40% in size. The essentials:
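Compounds were tested at 15 concentrations in three independent runs. Dye-loaded CHRM1-CHO cells were exposed 5 min at room temperature before stimulation by acetylcholine added at 50nM. Intracellular calcium was read kinetically on FDSS for 3 min.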

Assay [14] is described as follows: cAMP Responsive Elements (CRE) small molecule agonists, cell-based qHTS assay (AID 1963590). Summed up: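 Cells carrying a CRE-driven beta-lactamase reporter (HEK 293T) are seeded, incubated overnight (18 h), and treated with test compounds for 3 h at 37 C; reporter activity is then detected with a FRET substrate after 2 h at room temperature.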
A short description of assay [15]: cAMP Responsive Elements (CRE) small molecule antagonists, cell-based qHTS assay (AID 1963591; active = well fitted inhibition curve with a large enough effect in the signal ratio in the repeat runs, not every such curve was filed as active; the % refers to the signal ratio). The essentials: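 Cells (CRE-bla HEK 293T, DMEM with 10% dialyzed FBS and 25 mM HEPES) are seeded and incubated 18 h. Compounds are added with NKH477 agonist at 0.25 uM final for 3 h, then FRET substrate for 2 h.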
Assay [16] concerns the target Beta-2 adrenergic receptor (Homo sapiens) (UniProt P07550). The assay can be described thus: Adrenergic beta2 receptor (ADRB2) small molecule antagonists, cell-based qHTS assay (AID 1963592). Also: series mostly up to about 92 µM; nearly all actives have a fitted effect of over 50% in size. The essentials:
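Assay format: CHO-ADRB2 cells, 18-20hr seeding at 37C/5% CO2, then compound plus 1nM isoproterenol agonist mix for 0.5hr RT. Homogeneous time-resolved fluorescence cAMP detection after 1hr, expressed as 665/615 nm ratio.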

The target of assay [17] is D(2) dopamine receptor (Homo sapiens) (UniProt P14416). The assay can be described thus: Dopamine D2 receptor (DRD2) small molecule agonists, cell-based qHTS assay (AID 1963594). Also: nearly all actives have a fitted effect of over 35% in size. The essentials: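 HEK293 cells stably expressing DRD2 were cultured 24 h at 37 C, then given Ro20-1724 (0.1 mM final) and compounds for 10 min at room temperature. NKH477 (200nM) was then added for 30 min. cAMP was read by HTRF.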

Assay [18] has the same target. The assay can be described thus: Dopamine D2 receptor (DRD2) small molecule antagonists, cell-based qHTS assay (AID 1963595; active = well fitted inhibition curve with a large enough effect in the signal ratio in the repeat runs, with a control signal flat; the % refers to the signal ratio). Summed up: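 Antagonist mode in DRD2-HEK293 cells: after compound addition with 0.1 mM Ro20-1724, cells received quinpirole (12 nM) and NKH477 (200 nM) for 30 min at room temperature; HTRF cAMP read after 1 h detection.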
The target of assay [19] is Muscarinic acetylcholine receptor M1 (Homo sapiens) (UniProt P11229). The assay can be described thus: Cholinergic receptor muscarinic 1 (CHRM1) small molecule agonists, cell-based qHTS assay (AID 1963589). Also: nearly all actives have a fitted effect of over 35% in size. The essentials: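 Cells were plated and incubated 18 h at 37 C/5% CO2, loaded with calcium dye for 1 h at 37 C, then treated with compounds in DMSO. Fluorescence was recorded kinetically at 1 sec intervals.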

The target in assay [20] is Beta-2 adrenergic receptor (Homo sapiens) (UniProt P07550). Put plainly: Adrenergic beta2 receptor (ADRB2) small molecule agonists, cell-based qHTS assay (AID 1963593).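 Also: CHO cells stably overexpressing human ADRB2.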 Summed up:
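CHO cells stably over-expressing ADRB2 were plated overnight at 37C, then dosed with compounds plus a stimulation mix containing 100uM IBMX and 25uM Ro-20-1724 for 0.5hr at room temperature. cAMP was measured by HTRF competition, 1hr.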

Chain of 5-hydroxytryptamine receptor 2A (Homo sapiens) (P28223 whole entry, looked up): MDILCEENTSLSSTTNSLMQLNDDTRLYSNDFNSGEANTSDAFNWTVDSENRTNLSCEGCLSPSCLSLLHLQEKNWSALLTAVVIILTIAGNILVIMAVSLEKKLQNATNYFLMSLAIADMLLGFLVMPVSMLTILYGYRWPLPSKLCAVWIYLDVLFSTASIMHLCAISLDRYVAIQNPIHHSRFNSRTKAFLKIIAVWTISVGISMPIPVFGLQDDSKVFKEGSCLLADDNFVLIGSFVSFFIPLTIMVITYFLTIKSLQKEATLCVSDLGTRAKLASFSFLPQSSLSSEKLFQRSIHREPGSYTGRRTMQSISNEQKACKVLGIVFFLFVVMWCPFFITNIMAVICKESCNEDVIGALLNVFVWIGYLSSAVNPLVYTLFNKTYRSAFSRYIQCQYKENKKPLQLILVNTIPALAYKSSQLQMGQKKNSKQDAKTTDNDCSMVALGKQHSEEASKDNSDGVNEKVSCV
Chain of Muscarinic acetylcholine receptor M1 (Homo sapiens) (P11229 whole entry, looked up): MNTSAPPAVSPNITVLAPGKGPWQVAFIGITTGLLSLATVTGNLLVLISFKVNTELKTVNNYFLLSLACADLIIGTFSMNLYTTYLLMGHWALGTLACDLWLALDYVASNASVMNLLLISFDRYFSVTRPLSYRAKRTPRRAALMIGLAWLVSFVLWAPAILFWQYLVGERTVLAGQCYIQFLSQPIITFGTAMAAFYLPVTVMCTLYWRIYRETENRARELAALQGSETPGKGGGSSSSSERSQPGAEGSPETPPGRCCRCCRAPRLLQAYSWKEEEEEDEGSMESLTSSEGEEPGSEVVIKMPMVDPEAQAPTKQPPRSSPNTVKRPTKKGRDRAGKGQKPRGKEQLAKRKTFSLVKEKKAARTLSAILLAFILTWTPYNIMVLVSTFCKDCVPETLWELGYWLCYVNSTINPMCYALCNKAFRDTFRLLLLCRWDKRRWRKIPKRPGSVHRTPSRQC
Chain of D(2) dopamine receptor (Homo sapiens) (P14416 whole entry, looked up): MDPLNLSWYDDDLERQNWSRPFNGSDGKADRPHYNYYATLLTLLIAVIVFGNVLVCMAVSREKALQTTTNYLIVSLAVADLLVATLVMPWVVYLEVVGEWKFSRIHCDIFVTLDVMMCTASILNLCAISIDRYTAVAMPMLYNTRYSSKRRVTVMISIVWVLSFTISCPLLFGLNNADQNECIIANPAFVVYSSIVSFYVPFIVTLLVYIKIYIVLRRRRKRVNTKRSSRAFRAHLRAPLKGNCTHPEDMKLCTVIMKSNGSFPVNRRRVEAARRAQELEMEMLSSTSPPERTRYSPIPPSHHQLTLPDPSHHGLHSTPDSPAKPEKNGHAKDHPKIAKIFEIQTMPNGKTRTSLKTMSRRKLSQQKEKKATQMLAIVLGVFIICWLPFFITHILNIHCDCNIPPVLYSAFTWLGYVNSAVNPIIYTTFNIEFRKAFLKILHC
Chain of Beta-2 adrenergic receptor (Homo sapiens) (P07550 whole entry, looked up): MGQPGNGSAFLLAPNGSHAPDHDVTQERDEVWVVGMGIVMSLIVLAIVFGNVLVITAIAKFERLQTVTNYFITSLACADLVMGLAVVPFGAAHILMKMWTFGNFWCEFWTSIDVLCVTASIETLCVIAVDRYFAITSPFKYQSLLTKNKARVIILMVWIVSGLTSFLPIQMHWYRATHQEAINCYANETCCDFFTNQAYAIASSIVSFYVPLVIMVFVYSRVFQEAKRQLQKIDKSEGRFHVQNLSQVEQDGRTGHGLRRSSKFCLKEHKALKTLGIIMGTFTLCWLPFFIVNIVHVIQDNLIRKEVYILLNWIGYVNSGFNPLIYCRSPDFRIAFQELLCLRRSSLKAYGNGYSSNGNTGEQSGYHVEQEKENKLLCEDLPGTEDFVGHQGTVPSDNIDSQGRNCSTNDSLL
Chain of KiSS-1 receptor (Homo sapiens) (Q969F8 whole entry, looked up): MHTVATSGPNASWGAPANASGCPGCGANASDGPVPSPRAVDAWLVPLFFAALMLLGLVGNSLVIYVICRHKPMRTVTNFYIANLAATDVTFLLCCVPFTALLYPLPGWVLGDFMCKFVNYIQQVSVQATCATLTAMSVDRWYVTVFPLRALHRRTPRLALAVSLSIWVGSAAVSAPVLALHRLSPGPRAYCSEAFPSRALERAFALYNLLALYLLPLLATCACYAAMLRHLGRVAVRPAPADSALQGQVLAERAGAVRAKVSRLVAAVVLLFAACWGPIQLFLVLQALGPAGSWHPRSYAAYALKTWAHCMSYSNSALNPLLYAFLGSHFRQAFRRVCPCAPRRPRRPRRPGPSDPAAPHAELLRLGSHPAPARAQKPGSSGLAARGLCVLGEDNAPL
Chain of Gonadotropin-releasing hormone receptor (Homo sapiens) (P30968 whole entry, looked up): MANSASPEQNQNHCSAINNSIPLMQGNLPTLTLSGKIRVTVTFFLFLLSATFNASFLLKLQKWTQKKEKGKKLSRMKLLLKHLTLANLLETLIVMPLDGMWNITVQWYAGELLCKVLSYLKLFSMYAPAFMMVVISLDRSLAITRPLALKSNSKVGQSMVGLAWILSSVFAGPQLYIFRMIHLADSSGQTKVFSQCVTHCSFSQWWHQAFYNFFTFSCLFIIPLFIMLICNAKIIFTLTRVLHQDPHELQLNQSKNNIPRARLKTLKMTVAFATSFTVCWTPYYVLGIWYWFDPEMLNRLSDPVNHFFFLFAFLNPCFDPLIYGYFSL

With `CC(C)(O)C(=O)c1ccccc1`, the Potency result in [1], in assay [2], in assay [3], in [6], in assay [7] and in assay [8] was “inactive” each time. In addition, the Potency result in assay [9], in [10], in assay [11], in assay [12], in assay [13] and in [14] was “inactive” each time. The Potency result in assay [15], in assay [16], in assay [17] and in [18] was “inactive” each time. The result in assay [4] and in assay [5] was inactive.

With `CNS(=O)(=O)CCc1ccc2[nH]cc(C3CCN(C)CC3)c2c1`, the Potency result in assay [1], in assay [2], in [3], in assay [6], in assay [7] and in assay [8] was “inactive” each time. The Potency entry in assay [9], in [10], in [11], in assay [12], in assay [13] and in assay [15] was “inactive” throughout. For the same compound, the Potency entry in assay [17] and in assay [18] was “inactive” in each case. Moreover, the result in [4] and in assay [5] was inactive.

As to `CCCCCCCCCCCCCCCCOS(=O)(=O)O`, the Potency result in assay [1], in [2], in [3], in assay [6], in assay [7] and in assay [8] was “inactive” in each case. In addition, the Potency entry in assay [9], in [10], in assay [11], in [13], in assay [19] and in assay [14] was “inactive” in each case. Also, the Potency result in assay [15], in assay [16], in assay [17] and in assay [18] was “inactive” in each case. Moreover, the outcome in assay [4] and in assay [5] was inactive.

For the compound `Cc1nc2n(c(=O)c1CCN1CCC(C(=O)c3ccc(F)cc3)CC1)CCS2`, the Potency entry in [1], in [2], in assay [3], in [6], in assay [7] and in [8] was “inactive” throughout. Besides, the Potency result in assay [9], in [10], in assay [11], in assay [12], in assay [19] and in assay [14] was “inactive” throughout. The Potency entry in assay [15], in [16], in [20] and in [17] was “inactive” throughout. Moreover, the result in assay [4] and in assay [5] was inactive.

`Nc1cc(C(=O)O)c(O)c(S(=O)(=O)O)c1`: the Potency result in assay [1], in [2], in assay [3], in assay [6], in assay [7] and in assay [8] was “inactive” each time. The Potency entry in assay [9], in [10], in [11], in assay [12], in assay [19] and in assay [15] was “inactive” throughout. The Potency result in assay [16], in assay [17] and in [18] was “inactive” in each case. Moreover, the result in assay [4] and in assay [5] was inactive.

For `CCC(=O)OC(=O)CC`, the Potency entry in [1], in assay [3], in assay [6], in assay [7], in [8] and in [9] was “inactive” in each case. Moreover, the Potency entry in assay [10], in assay [11], in assay [12], in assay [13], in assay [19] and in assay [15] was “inactive” throughout. Besides, the Potency entry in assay [16], in assay [17] and in [18] was “inactive” throughout. Also, the Potency in assay [2] was 27.1 µM (active). In addition, the outcome in assay [4] and in assay [5] was inactive.

Regarding `COc1ccc(C(C)=O)cc1`, the Potency result in assay [1], in assay [2], in assay [3], in [6], in [7] and in assay [8] was “inactive” throughout. For the same compound, the Potency result in [9], in assay [10], in assay [11], in [12], in [19] and in [14] was “inactive” throughout. The Potency result in assay [15], in assay [16], in assay [20], in assay [17] and in [18] was “inactive” each time. The outcome in [4] and in [5] was inactive.
